Shown are actives, neighbours in structure and some others; about 2% of the full set was active somewhere.
mut p53 react: mutant p53 pathway re-activators, primary screen, cell-based, SW480, luciferase, single point, HTS; SW480 PUMA-promoter luciferase, p53 mutant reactivation; activation, % at 9.98 µM; 28,000 tested, 1.5% active; AID 624151, 2012; in the data active = activation above about 52%; inconclusive = no clear call, values can overlap the other calls
ID4 binder: binders of human ID4 protein, primary screen, biochemical, small molecule microarray, single point; Flag-ID4 binding, fluorescence F/B; calls only; 31,000 tested, 1.2% active; AID 624137, 2012; call rule not given here;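 note: a binder raises fluorescence above local background on the spot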
Target sequence (P47928 whole entry, looked up): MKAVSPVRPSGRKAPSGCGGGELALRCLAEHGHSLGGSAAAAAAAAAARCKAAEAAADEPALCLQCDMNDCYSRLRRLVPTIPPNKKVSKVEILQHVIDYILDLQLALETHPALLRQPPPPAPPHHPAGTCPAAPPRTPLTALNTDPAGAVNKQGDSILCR
STK33 kin inh: STK33 kinase inhibitors, primary screen, biochemical, luminescence, ADP-Glo, MBP substrate | 27,000 tested, 0.44% active | inhibition, % at 12.5 µM; in the data active = inhibition above about 20%; inconclusive = no clear call, values can overlap the other calls
Starred values were filed as active, the others as inactive.

CSc1nncc(-c2ccc(Cl)cc2)n1 was read as mut p53 react 63* and ID4 binder inactive.
For CC(Oc1ccc(Br)cc1)c1nc(-c2ccccn2)no1 (stereo unspecified) the results were mut p53 react 60*, ID4 binder inactive and STK33 kin inh -1.
For COc1ccc(NC(=O)N(C)C[C@@H]2Oc3cc(-c4ccncc4)ccc3S(=O)(=O)N([C@H](C)CO)C[C@H]2C)cc1 the results were mut p53 react -6 and ID4 binder active.
O=C(COc1ccc2ccccc2c1Br)NCc1ccco1 was read as mut p53 react 85*, ID4 binder inactive and STK33 kin inh -5.
Screening O=C1O[C@H](c2ccccc2)[C@H](c2ccccc2)N2[C@H]1[C@@H](C(=O)Nc1nc3ccccc3s1)[C@]1(C(=O)Nc3ccc(C#CC4(O)CCCCCC4)cc31)[C@H]2c1ccccc1OCCO returned STK33 kin inh 0.
For CCC(=O)N(C)C[C@@H]1Oc2cc(C#CC3CC3)ccc2S(=O)(=O)N([C@@H](C)CO)C[C@H]1C the results were mut p53 react 1 and ID4 binder active.
`CCc1cccc(C)c1NC(=O)CSc1nc2sc3c(c2c(=O)n1C)CCC(C)C3` (stereo unspecified) gave mut p53 react -29, ID4 binder inactive and STK33 kin inh 4.
`Cc1ccc(NC(=O)CSc2nc3cc(Cl)ccc3s2)c(C)c1` gave mut p53 react 33, ID4 binder inactive and STK33 kin inh -2.
`CNC(=O)c1cc2c(cn1)[nH]c1ccccc12` gave ID4 binder inactive and STK33 kin inh 2.
Screening Cc1sc2ncn(CC(=O)NCc3ccco3)c(=O)c2c1-c1ccc(Cl)cc1 returned mut p53 react -4, ID4 binder inactive and STK33 kin inh 3.
Screening O=C(NCc1nc2ccccc2[nH]1)c1ccccc1 returned mut p53 react 94*, ID4 binder inactive and STK33 kin inh 3.
Screening CN(CC(=O)Nc1ccccc1C(=O)N1CCCCC1)S(=O)(=O)c1ccc2ccccc2c1 returned mut p53 react 4, ID4 binder inactive and STK33 kin inh 0.
For Cc1ccc(S(=O)(=O)N2CCCC(C(=O)Nc3ccc4c(c3)OCCO4)C2)cc1 (stereo unspecified) the results were mut p53 react -2, ID4 binder inactive and STK33 kin inh 3.
`N#C/C(=C/c1ccc(O)c(O)c1)C(=O)Nc1ccccc1` gave mut p53 react inconclusive and ID4 binder inactive.
For COc1ccc(C(=O)CSc2n[nH]c(-c3ccccc3)n2)cc1OC the results were mut p53 react -12, ID4 binder inactive and STK33 kin inh -1.
`Cc1cccc(NC(=O)c2ccccc2OCC(=O)Nc2cccc([N+](=O)[O-])c2)c1C` gave mut p53 react -4, ID4 binder inactive and STK33 kin inh 3.
`O=C(NCc1ccco1)c1ccccc1NC(=O)C1CC(=O)N(c2ccc(Cl)cc2)C1` (stereo unspecified) gave mut p53 react -9, ID4 binder inactive and STK33 kin inh -3.
C[C@H](CO)N1C[C@H](C)[C@H](CN(C)C)Oc2cc(-c3ccncc3)ccc2S1(=O)=O was read as mut p53 react 9.
COCCOC(=O)N1C(=O)[C@@]2(c3cc(C#Cc4ccc(OC)cc4)ccc31)[C@H](C(=O)N1CCc3cc(OC)c(OC)cc3C1)[C@H]1C(=O)O[C@H](c3ccccc3)[C@H](c3ccccc3)N1[C@@H]2c1ccccc1OCCO was read as ID4 binder active and STK33 kin inh 18.
`O=C(c1ccccc1)C(c1ccccc1)n1nnc2ccccc21` (stereo unspecified) gave mut p53 react -7, ID4 binder inactive and STK33 kin inh 0.
For O=c1n(-c2ccc(F)cc2)nc2n1CCCN2 the results were mut p53 react 67* and ID4 binder inactive.
O=C(CN1C(=O)c2ccc([N+](=O)[O-])cc2C1=O)Nc1ccccc1-c1ccccc1 was read as mut p53 react 48, ID4 binder inactive and STK33 kin inh 4.
`CNc1nc(Oc2ccc(=O)[nH]n2)nc(N2CCOCC2)n1` gave mut p53 react 10, ID4 binder inactive and STK33 kin inh -2.
Screening CC1(C)Cc2c(sc3nc(SCC(=O)c4ccc(Cl)cc4)nc(N)c23)CS1 returned mut p53 react -18, ID4 binder inactive and STK33 kin inh 0.
COC(=O)c1cc(Br)ccc1NC(=O)COc1ccc(Cl)cc1C was read as mut p53 react 10, ID4 binder inactive and STK33 kin inh 1.
Screening CCC[C@H]1CC2=C(C[C@@H](CC)CC3=C1C(=O)OC3=O)C(=O)OC2=O returned mut p53 react -12 and ID4 binder inactive.
For CCOC(=O)c1cccc(NC(=O)COc2ccc(Br)cc2)c1 the results were mut p53 react 2, ID4 binder inactive and STK33 kin inh 2.
Screening Cc1ccc(OCC(=O)Nc2cccc3ncccc23)c(C)c1 returned mut p53 react 7, ID4 binder inactive and STK33 kin inh 0.
For CCCc1nc2c(o1)N(C(=O)OCC)C(N)=C(C#N)C21CCNCC1 the results were STK33 kin inh -1.
`CC1(C)CC(=O)c2c(O)cc(OCC(=O)c3cccc([N+](=O)[O-])c3)cc2O1` gave mut p53 react 75*, ID4 binder inactive and STK33 kin inh 4.
Screening COc1ccc(C(=O)n2nc(-c3ccc(Cl)cc3)nc2NCc2ccco2)cc1 returned mut p53 react 118*, ID4 binder inactive and STK33 kin inh 1.
Screening COc1ccc2nc(Nc3nc(C)c(CCC(C)C)c(=O)[nH]3)nc(C)c2c1 returned mut p53 react 30, ID4 binder inactive and STK33 kin inh 0.
For C=C(C(=O)O)C(CCCCC(C)O)C(=O)O (stereo unspecified) the results were mut p53 react 4, ID4 binder inactive and STK33 kin inh -2.
COc1c(O)cc2oc(-c3ccc(O)cc3)cc(=O)c2c1O was read as mut p53 react 58* and STK33 kin inh 15.
For COc1ccccc1OCC(=O)Nc1oc(-c2ccccc2)c(-c2ccccc2)c1C#N the results were mut p53 react -13, ID4 binder active and STK33 kin inh -3.
`COc1ccc(NC(=O)c2ccco2)cc1NC(=S)NC(=O)c1ccc(-c2cccc(Cl)c2)o1` gave mut p53 react -36, ID4 binder inactive and STK33 kin inh 5.
CCOc1ccc(NC(=O)CN2C(=O)c3ccccc3S2(=O)=O)cc1 was read as mut p53 react -17, ID4 binder inactive and STK33 kin inh 4.
For CN(C)CCCN1C(=O)C(=O)C(C(=O)c2ccco2)C1c1cccc([N+](=O)[O-])c1 (stereo unspecified) the results were mut p53 react 10, ID4 binder inactive and STK33 kin inh 4.
O=C(COc1cccc2ccccc12)Nc1cc([N+](=O)[O-])ccc1O was read as mut p53 react 67*, ID4 binder inactive and STK33 kin inh -2.
